# Test results reported in PubChem BioAssay (NCATS).
# Where “and” joins values, the source holds several entries; their conditions need not be identical. Equal entries are not always repeated. Records with an inconclusive call do not appear. Entries that show only a call come without a potency. Calls of active or inactive are those of the source. Unless noted, the call rests on the fitted dose curve; in most records, active means well fitted curve in the direction sought with a large enough effect; inconclusive means small, poorly fitted or top-dose-only effect, or another doubt; inactive means no such curve, though single readings can be large; an effect the other way counts as inactive or inconclusive.
# Tests used:
# [1] = molecular target: Alpha-galactosidase A (Homo sapiens) (UniProt P06280); assay: Counterscreen for Glucocerebrosidase Inhibitors: qHTS Assay for Human alpha-Galactosidase at pH 4.5 (AID 992)
# Method in brief: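 Enzyme at 2 nM final was combined with compound (0.7 nM to 77 uM) and 80 uM 4-methylumbelliferyl alpha-D-galactopyranoside in 50 mM citric acid, 0.005% Tween-20, pH 4.5. After 20 min at room temperature, fluorescence was read (Ex 365/Em 440 nm); AC50 came from Hill fits.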
# [2] = molecular target: alpha-glucosidase (Oryza sativa, rice) (UniProt Q653V4); assay: Counterscreen for Glucocerebrosidase Inhibitors: qHTS Assay for Rice alpha-Glucosidase at pH 5.0 (AID 997)
# Method in brief: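 Rice alpha-glucosidase (4 nM final) with 400 uM 4-methylumbelliferyl-alpha-D-glucopyranoside in citrate buffer pH 5.0, 20 min at room temperature, stopped at pH 10; fluorescence 365/440 nm, compounds 0.7 nM–77 uM, AC50 from Hill fits.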
# [3] = Validation of Assay for Modulators of Lamin A Splicing (AID 1459; active means well fitted curve in the direction sought with a large enough effect in the signal ratio; the % refers to the signal ratio;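 further: cells exposed to compound for two days before reading; ratio rise marks activators and ratio drop marks inhibitors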)
# Method in brief: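 Dual-reporter HeLa S3 line (lamin A-EGFP minigene, DsRed2) treated with compounds 48 hrs, 0.5% DMSO final. Endpoint: EGFP/DsRed2 total intensity ratio from laser-scanning microplate cytometry.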
# [4] = qHTS Assay for Lipid Storage Modulators (AID 1519; calls by dose curve); conditions: Drosophila S3 cells, BODIPY lipid droplet/cell ratio, laser cytometry, cells loaded with oleic acid
# Method in brief: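 Cells seeded at 5,000 per well were treated with compounds over a concentration series and loaded with oleic acid (400 uM, as added). Lipid droplet fluorescence (488 nm excitation, 500-530 nm channel) was read by laser-scanning cytometry and normalized to 20 uM Triacsin C.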
# [5] = Cell Viability - LYMP2-023 (AID 975);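 further: cellular ATP measured by luciferase luminescence as viability proxy; nearly all actives have a fitted effect of over 55% in size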
# Method in brief: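 2500 cells/well, 5 hr 37 C; cpd 24 hr 37 C; CellTiter-Glo, 30 min RT; luminescence. qHTS conc-response, Hill fit -> AC50. Pos ctrl tetraoctylammonium bromide.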
# [6] = Cell Viability - LYMP2-025 (AID 976)
# Method in brief: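 Seed 2500 LYMP2-025 cells/well; 5 hr at 37 C; add compound; 24 hr at 37 C; add CellTiter-Glo; 30 min RT; read luminescence. AC50 from Hill-modelled concentration-response.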
# [7] = Cell Viability - LYMP2-002 (AID 977);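 further: compound exposure lasted 24 h at 37 °C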
# Method in brief: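 Human lymphoblastoid LYMP2-002 cells, 2500 per well, exposed to compounds for 24 h at 37 C in complete medium; viability read as intracellular ATP by CellTiter-Glo luminescence, AC50 from Hill fits.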
# [8] = Cell Viability - LYMP2-006 (AID 978); further: nearly all actives have a fitted effect of over 60% in size
# Method in brief: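 In this cytotoxicity screen, the human lymphoblastoid line grew in complete medium with test compounds for 24 hr at 37 C. Cellular ATP served as the viability signal.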
# [9] = Cell Viability - LYMP2-007 (AID 979);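 further: cells exposed to compound for 24 h before reading; nearly all actives have a fitted effect of over 60% in size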
# Method in brief: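 Luminescent ATP signal (CellTiter-Glo) serves as the viability read-out after 24 hr compound treatment of lymphoblastoid cells in complete medium at 37 C. Concentration-response data were fitted to the Hill equation to give AC50 values.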
# [10] = Cell Viability - LYMP2-008 (AID 980); further: nearly all actives have a fitted effect of over 60% in size
# Method in brief: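 qHTS, human lymphoblastoid line, 2500 cells/well; 5 hr preincubation, 24 hr compound, 37 C. CellTiter-Glo ATP luminescence. AC50 via Hill equation. Tetraoctylammonium bromide positive control.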
# [11] = Cell Viability - LYMP2-010 (AID 981); further: nearly all actives have a fitted effect of over 55% in size
# Method in brief: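 Luminescent ATP signal (CellTiter-Glo) served as the viability read-out. Cells of the human lymphoblastoid line were treated with compound over a concentration range for 24 hours at 37 C, and AC50 values came from Hill-equation modeling.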
# [12] = Cell Viability - LYMP2-014 (AID 983); further: nearly all actives have a fitted effect of over 50% in size
# Method in brief: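 Luminescent ATP signal (CellTiter-Glo, 30 min at room temperature) serves as the viability read-out after 24 hr compound exposure at 37 C. Cells were seeded at 2500 per well and settled 5 hr beforehand.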
# [13] = Cell Viability - LYMP2-016 (AID 984); further: nearly all actives have a fitted effect of over 55% in size
# Method in brief: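 Concentration-dependent ATP depletion measured in LYMP2-016 lymphoblastoid cells, 24 h, 37 C; luciferase-based luminescent detection; Hill-equation AC50.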
# [14] = Cell Viability - LYMP2-018 (AID 985); further: nearly all actives have a fitted effect of over 50% in size
# Method in brief: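 Luminescent ATP signal (CellTiter-Glo, read after 30 min at room temperature) reports viable cells after 24 hr compound treatment at 37 C. Concentration-response data were fitted to the standard Hill equation for AC50.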
# [15] = Cell Viability - LYMP2-020 (AID 986); further: nearly all actives have a fitted effect of over 55% in size
# Method in brief: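 Luminescent ATP signal (CellTiter-Glo, 30 min at room temperature) is the read-out after 24 h compound treatment of lymphoblastoid cells at 37 C. AC50 values come from Hill-equation fits across concentrations.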
# [16] = Cell Viability - LYMP2-022 (AID 987); further: nearly all actives have a fitted effect of over 55% in size
# Method in brief: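 qHTS: human lymphoblastoid cells 2500/well; 5 hr 37 C; cpd added; 24 hr 37 C; CellTiter-Glo, 30 min RT; luminescence. AC50 via Hill fit; tetraoctylammonium bromide positive ctrl.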
# [17] = Cell Viability - LYMP2-024 (AID 988); further: nearly all actives have a fitted effect of over 60% in size
# Method in brief: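 Steps: seed 2500 cells/well, 5 hr 37 C; add compound, 24 hr 37 C; add CellTiter-Glo, 30 min room temperature; read luminescence. AC50 derived by Hill modelling of concentration-dependent ATP loss.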
# [18] = Cell Viability - LYMP2-026 (AID 989); further: nearly all actives have a fitted effect of over 50% in size
# Method in brief: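 Luminescent ATP signal (CellTiter-Glo, 30 min room temperature) measures viable lymphoblastoid cells after 24 hr compound treatment at 37 C. Decreased ATP reflects acute toxicity; AC50 values come from Hill-equation modeling.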
# [19] = Cell Viability - LYMP1-002 - Assay at 24 hr (AID 993)
# Method in brief: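 Cells plated 2500/well, 5 hr 37 C; compounds added, 24 hr 37 C; CellTiter-Glo added, 30 min RT; luminescence read. Tetraoctylammonium bromide positive control. Hill-equation AC50.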
# [20] = Cell Viability - LYMP1-002 - Assay at 40 hr (AID 994); further: nearly all actives have a fitted effect of over 60% in size
# Method in brief: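 Luminescent ATP signal served as the viability readout, with decreases taken as toxicity. Cells were treated with compounds across a concentration range for 40 hours at 37 C, and AC50 values came from standard Hill modeling.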
# [21] = measured here: cell count channel max response
# [22] = measured here: lipid channel max response
# Chain of Alpha-galactosidase A (Homo sapiens) (P06280 whole entry, looked up): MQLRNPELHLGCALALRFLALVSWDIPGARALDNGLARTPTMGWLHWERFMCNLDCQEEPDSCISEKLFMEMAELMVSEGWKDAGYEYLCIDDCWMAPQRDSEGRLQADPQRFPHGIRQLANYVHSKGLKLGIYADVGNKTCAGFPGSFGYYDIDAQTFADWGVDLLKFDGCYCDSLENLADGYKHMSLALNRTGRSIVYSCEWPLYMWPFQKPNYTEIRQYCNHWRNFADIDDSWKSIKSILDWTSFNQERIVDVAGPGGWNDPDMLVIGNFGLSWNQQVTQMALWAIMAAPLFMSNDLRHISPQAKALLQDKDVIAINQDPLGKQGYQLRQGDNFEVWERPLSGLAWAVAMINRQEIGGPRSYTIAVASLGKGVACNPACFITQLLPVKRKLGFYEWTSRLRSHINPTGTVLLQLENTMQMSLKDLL
smiles,measurement,setting,value
Cc1ccc(S(=O)(=O)NC(=O)NN2CCCCCC2)cc1,outcome,[1],inactive
same,outcome,[2],inactive
same,outcome,[3],inactive
same,"activity change, negative = inhibition",[4]; at 25.7 µM (top of the series),0.497% (inactive)
same,"activity change, negative = inhibition",[4]; at 57.5 µM (top of the series),9.8% (inactive)
same,max response,[4]; [21],0.635% and 17.7%
same,max response,[4]; [22],2.19% and 33.1%
Cc1nc2ccccn2c(=O)c1CCN1CCC(C(=O)c2ccc(F)cc2)CC1,outcome,[1],inactive
same,outcome,[2],inactive
same,outcome,[3],inactive
same,"activity change, negative = inhibition",[4]; at 57.5 µM (top of the series),16.1% (inactive)
same,max response,[4]; [21],7.37%
same,max response,[4]; [22],24.1%
O=C(CCNNC(=O)c1ccncc1)NCc1ccccc1,outcome,[1],inactive
same,outcome,[2],inactive
same,outcome,[3],inactive
same,"activity change, negative = inhibition",[4]; at 25.7 µM (top of the series),-0.0465% (inactive)
same,"activity change, negative = inhibition",[4]; at 57.5 µM (top of the series),1.21% (inactive)
same,max response,[4]; [21],-2.07% and 1.8%
same,max response,[4]; [22],0.496% and 1.66%
Cc1cc(C)c(/C=C2\C(=O)Nc3ccccc32)[nH]1,outcome,[3],inactive
CN/C(=C\[N+](=O)[O-])NCCSCc1ccc(CN(C)C)o1,outcome,[1],inactive
same,outcome,[2],inactive
same,outcome,[3],inactive
same,"activity change, negative = inhibition",[4]; at 25.7 µM (top of the series),-0.0815% (inactive)
same,"activity change, negative = inhibition",[4]; at 57.5 µM (top of the series),4.77% (inactive) and 9.42% (inactive)
same,max response,[4]; [21],4.03% and -18.5% and 18.2%
same,max response,[4]; [22],2.82% and -19.9% and 33.3%
COc1cc(C(=O)OCCCN2CCCN(CCCOC(=O)c3cc(OC)c(OC)c(OC)c3)CC2)cc(OC)c1OC,outcome,[1],inactive
same,outcome,[2],inactive
same,outcome,[3],inactive
same,"activity change, negative = inhibition",[4]; at 25.7 µM (top of the series),-0.679% (inactive)
same,max response,[4]; [21],11.7%
same,max response,[4]; [22],8.49%
CC(C)COCC(CN(Cc1ccccc1)c1ccccc1)N1CCCC1 (centres undefined),outcome,[3],inactive
same,"activity change, negative = inhibition",[4]; at 57.5 µM (top of the series),2.08% (inactive)
same,max response,[4]; [21],20%
same,max response,[4]; [22],26.2%
N[C@@H](COP(=O)(O)O)C(=O)O,outcome,[1],inactive
same,outcome,[2],inactive
same,outcome,[3],inactive
same,"activity change, negative = inhibition",[4]; at 57.5 µM (top of the series),3.29% (inactive) and -0.662% (inactive)
same,max response,[4]; [21],18.8% and -18.9%
same,max response,[4]; [22],26.3% and -20.3%
CNCCC(Oc1ccccc1OC)c1ccccc1 (centres undefined),outcome,[3],inactive
CCCCNC(=O)NS(=O)(=O)c1ccc(C)cc1,outcome,[5],inactive
same,outcome,[6],inactive
same,Potency,[7],inactive
same,Potency,[8],inactive
same,outcome,[9],inactive
same,outcome,[10],inactive
same,Potency,[11],inactive
same,outcome,[12],inactive
same,outcome,[13],inactive
same,Potency,[14],inactive
same,Potency,[15],inactive
same,Potency,[16],inactive
same,Potency,[17],inactive
same,outcome,[18],inactive
same,outcome,[19],inactive
same,Potency,[20],inactive
same,outcome,[2],inactive
same,outcome,[3],inactive
same,"activity change, negative = inhibition",[4]; at 25.7 µM (top of the series),0.284% (inactive)
same,"activity change, negative = inhibition",[4]; at 57.5 µM (top of the series),5.43% (inactive) and -0.0777% (inactive)
same,max response,[4]; [21],-2.87% and 13.1% and 19.7%
same,max response,[4]; [22],-2.83% and 21.8% and 21.4%
CCn1nc(C(=O)O)c(=O)c2cc3c(cc21)OCO3,outcome,[1],inactive
same,outcome,[2],inactive
same,outcome,[3],inactive
same,"activity change, negative = inhibition",[4]; at 25.7 µM (top of the series),1.1% (inactive)
same,"activity change, negative = inhibition",[4]; at 57.5 µM (top of the series),13.5% (inactive)
same,max response,[4]; [21],-2.39% and 18.6%
same,max response,[4]; [22],0.268% and 42.8%
